PD-1 reversal = reversal of PD-1 mediated T-cell inhibition; primary human CD4 T cells, PD-L1 beads, CellTiter-Glo 96 h; activation, % (no concentration beside the values); 29,000 tested, under 10 active; AID 2316; call rule not given here;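 note: 0% = median vehicle wells and 100% = positive control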
ROS inducer = raises reactive oxygen species in U2OS cancer cells; ROS induction (% of piperlongumine), % at 10 µM; U2OS ROS induction, H2DCF-DA fluorescence; 46,000 compounds, 2% hits; in the data active = ROS induction above about 79%, passing the limit was not always enough;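 note: 0% = DMSO vehicle median and 100% = reference compound median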
Active calls of the source: *; · = no result shown. The entries come from a sample that favours hits as a whole.

SMILES	PD-1 reversal	ROS inducer
O=C(NCc1ccccn1)c1cc2nc(-c3ccccc3)cc(-c3ccccc3)n2n1	-8.6	141.4*
COc1ccc2c(c1)c(=O)oc1cc(O)ccc12	·	4.4
C=CCN1C(=O)C2(C(C#N)=C(N)Oc3c2c(=O)oc2ccccc32)c2ccccc21 (centres undefined)	6.0	13.2
C=C1C(=O)O[C@@H]2C=C(C)[C@@H]3CC[C@@](C)(O)[C@@H]3C[C@H]12	-0.1	-3.0
CC/C=C\C=C1\C(=O)C=CC1CCCCCCCC(=O)O (centres undefined)	·	87.3*
Cc1ccc(NC(=O)CSc2nc(C)cc(-c3ccc(Cl)cc3)n2)cc1	-1.5	-13.3
O=C(Cn1cc(C(=O)c2ccccc2F)c2ccccc21)NCC1CCCO1 (centres undefined)	0.9	-1.8
Cc1noc(C)c1S(=O)(=O)Nc1cccc2c1O[C@@H](CN(C)S(=O)(=O)c1ccc(Cl)cc1)[C@@H](C)CN([C@@H](C)CO)C2=O	·	5.8
COc1ccc(S(=O)(=O)N(C)C[C@@H]2Oc3ccc(NC(=O)Nc4ccc(F)cc4)cc3C(=O)N([C@H](C)CO)C[C@@H]2C)cc1	-2.0	129.9*
C[C@H](CO)N1C[C@H](C)[C@@H](CN(C)Cc2ccc3c(c2)OCO3)Oc2c(NC(=O)CCCCCC(=O)Nc3ccccc3N)cccc2C1=O	-0.4	38.7
CCOc1ccc(CNC(=O)c2cc(=O)[nH]c3ccccc23)cc1	·	-2.2
C[C@@H]1CN([C@H](C)CO)C(=O)c2cccc(NC(=O)Nc3ccccc3)c2O[C@H]1CN(C)Cc1ccc(Oc2ccccc2)cc1	-1.5	21.5
Cc1ccc(/C(C#N)=C/c2ccc(N(C)C)cc2)cc1	-1.9	15.7
O=C(CSCc1cnn(-c2ccccc2)c1-n1cccc1)N1CCN(c2ccc(F)cc2)CC1	·	35.5
C[C@H](CO)N1C[C@H](C)[C@H](CN(C)Cc2ccc3c(c2)OCO3)Oc2ccc(NS(=O)(=O)c3ccc(F)cc3)cc2CC1=O	1.1	11.3
NC(=O)/C(=C/c1ccc(Cl)cc1)NC(=O)c1ccccc1	·	-4.5
CCOC(=O)c1sc(SC)c2c1CC(c1ccc(OC)cc1)CC2=O (centres undefined)	0.2	135.8*
C[C@@H]1CN([C@H](C)CO)C(=O)Cc2cc(NS(=O)(=O)c3ccc(F)cc3)ccc2O[C@H]1CN(C)Cc1ccc2c(c1)OCO2	0.3	129.3*
COc1ccc(NC(=O)COc2ccc(Br)cc2C)c([N+](=O)[O-])c1	-4.9	8.2
COc1ccc(NC(=O)Nc2ccc3c(c2)CC(=O)N([C@@H](C)CO)C[C@H](C)[C@H](CN(C)S(=O)(=O)c2cn(C)cn2)O3)cc1	0.6	-5.9
C[C@@H]1CN([C@H](C)CO)C(=O)Cc2cc(NC(=O)Cc3cn(C)c4ccccc34)ccc2O[C@@H]1CN(C)CC1CC1	0.1	123.8*
Cc1ccc(N2C(=O)/C(=C/C=C/c3ccccc3)SC2=S)cc1	-2.1	3.2
Cc1cccc(CCNC(=S)Nc2ccc3nc4n(c(=O)c3c2)CCCCC4)c1	·	-20.3
CCOC(=O)c1sc(SC)c2c1CCc1cnc(SC)nc1-2	0.3	-7.0
CCN1CCN(C(=O)C2CCN(S(=O)(=O)c3ccc4c(c3)nc(C)n4C3CCCC3)CC2)CC1	·	-17.7
SMILES	PD-1 reversal	ROS inducer
C[C@H]1CN([C@@H](C)CO)C(=O)c2cccc(NC(=O)Nc3cccc4ccccc34)c2O[C@H]1CN(C)S(=O)(=O)c1ccc(F)cc1	1.3	-4.1
COc1ccc(NC(=O)C(C)N(c2ccc(C)c(C)c2)S(C)(=O)=O)cc1 (centres undefined)	4.9	2.9
O=C(Cn1nc(Cc2ccncc2)c2ccccc2c1=O)NCc1ccccc1	·	-8.0
COc1ccc(OCC(=O)Nc2c(C(=O)c3ccc(C)c(F)c3)oc3ccccc23)cc1	0.0	8.5
C[C@H]1CN([C@@H](C)CO)C(=O)c2cccc(NC(=O)CCCCCC(=O)Nc3ccccc3N)c2O[C@@H]1CN(C)Cc1ccc2c(c1)OCO2	1.1	107.7*
COc1ccc(S(=O)(=O)N(C)C[C@H]2Oc3ccc(N(C)C)cc3CC(=O)N([C@H](C)CO)C[C@H]2C)cc1	-0.3	-6.2
CCCc1nc(C)c2c(=O)[nH]c(-c3cc(S(=O)(=O)N4CCN(CC)CC4)ccc3OCC)nn12	·	133.8*
COc1ccc2c(c1)c(=O)oc1cc(OC(C)C)ccc12	-2.6	114.2*
O=S(=O)(NCC1CCN(Cc2ccc(OCCO)cc2)CC1)c1ccccc1	·	9.0
C[C@H](CO)N1C[C@H](C)[C@H](CN(C)S(=O)(=O)c2ccc(F)cc2)Oc2ccc(NC(=O)Nc3ccc(C(F)(F)F)cc3)cc2CC1=O	-9.0	85.2*
CC(C)(C)NC(=O)CCCN1C(=O)/C(=C/c2ccccc2)SC1=S	·	9.6
Cc1ccc(-c2nc(S(=O)(=O)c3ccc(F)cc3)c(NCc3ccco3)o2)cc1	3.2	5.7
C[C@H]1CN([C@@H](C)CO)C(=O)Cc2cc(NS(=O)(=O)c3ccc(F)cc3)ccc2O[C@H]1CN(C)Cc1ccc2c(c1)OCO2	1.1	109.4*
COc1ccc(NC(=O)CSc2nnc(-c3ccc(NC(=O)c4ccc(C)cc4)cc3)n2C)cc1Cl	2.3	7.5
COC(=O)c1sccc1S(=O)(=O)Nc1ccc(-c2cn3c(n2)SCC3)cc1	·	3.2
C[C@@H]1CN([C@H](C)CO)C(=O)c2cccc(NC(=O)Nc3ccc(F)cc3)c2O[C@@H]1CN(C)Cc1ccc2c(c1)OCO2	1.1	-5.0
C[C@@H]1CN([C@@H](C)CO)C(=O)Cc2cc(NC(=O)Cc3cn(C)c4ccccc34)ccc2O[C@@H]1CN(C)Cc1ccc(-c2ccccc2)cc1	-3.0	85.4*
CCOC(=O)c1csc(-c2cccs2)n1	·	-0.9
COc1ccc(CN2C(=O)c3cccc4cccc(c34)C2=O)cc1S(=O)(=O)N1CCCCCC1	-1.3	34.2
COc1ccc([Si](C)(C)[C@@H]2[C@@H](CCO)O[C@]3(C(=O)N(Cc4ccc(N5CCOC5=O)cc4)c4ccccc43)[C@H]2C)cc1	·	239.6*
COc1ccc(S(=O)(=O)N(C)C[C@H]2Oc3ccc(NC(=O)Nc4ccc(F)cc4)cc3C(=O)N([C@H](C)CO)C[C@@H]2C)cc1	·	37.8
COc1ccc(-c2csc(=Nc3cc(C(=O)O)ccc3C)o2)cc1	·	31.4
COc1ccc(NC(=O)N(C)C[C@@H]2Oc3c(cccc3N(C)C)C(=O)N([C@H](C)CO)C[C@H]2C)cc1	·	-5.3
COc1ccc(CN(C)C[C@@H]2Oc3ccc(NS(=O)(=O)c4cn(C)cn4)cc3CC(=O)N([C@H](C)CO)C[C@H]2C)cc1	0.9	94.8*
C[C@@H]1CN([C@@H](C)CO)C(=O)c2cccc(NC(=O)Nc3ccc(F)cc3)c2O[C@H]1CN(C)Cc1ccc2c(c1)OCO2	-7.1	114.7*
CCOC(=O)c1c(/N=C/c2ccccc2O)sc(C)c1C	0.5	0.9

Screening results: PubChem BioAssay, Broad Institute
